Screens as filed in PubChem.
In the library only some 2.7% were active in any assay of this set; here they are far more common.
A549 tox: Nrf2 qHTS screen for inhibitors: counterscreen for cytotoxicity. AID 504648, 2011. hit rate 0.16% among 390,000. Potency, µM (titrated, usually from 46 µM), usual class: inhibitors. A549 ARE-Fluc cells, CellTiter-Fluor viability, 18-24 h
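A549 ARE-Fluc cells in 5% FBS OPTI-MEM, 5000 cells/well, rested 2 h then exposed to compounds in concentration-response for 18-24 h at 37 °C. Viability by CellTiter-Fluor fluorescence (Ex 405/Em 525) after 30 min; luciferase luminescence (BugLite, 15 min, RT) read afterwards.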
Nrf2 inh: Nrf2 qHTS screen for inhibitors | Potency, µM (top dose mostly 46 µM), most hits filed as inhibitors | A549 ARE-Fluc reporter, luciferase luminescence, 18-24 h | hit rate 2.1% among 360,000; further: nearly all actives have a fitted effect of over 60% in size
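Nrf2 function is reported as luminescence of an ARE-controlled luciferase in A549 cells. Compounds were tested at several concentrations, and a CellTiter-Fluor read on the same wells flagged cytotoxicity.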
12-LOX inh: Primary qHTS assay for inhibitors of human arachidonate 12S-lipoxygenase (ALOX12): Round 2; Potency, µM (doses to about 108 µM), actives largely listed as inhibitors; purified 12hLO, xylenol orange hydroperoxide absorbance; hit rate 1.1% among 580,000; Polyunsaturated fatty acid lipoxygenase ALOX12 (Homo sapiens), P18054
Target sequence (P18054 whole entry, looked up): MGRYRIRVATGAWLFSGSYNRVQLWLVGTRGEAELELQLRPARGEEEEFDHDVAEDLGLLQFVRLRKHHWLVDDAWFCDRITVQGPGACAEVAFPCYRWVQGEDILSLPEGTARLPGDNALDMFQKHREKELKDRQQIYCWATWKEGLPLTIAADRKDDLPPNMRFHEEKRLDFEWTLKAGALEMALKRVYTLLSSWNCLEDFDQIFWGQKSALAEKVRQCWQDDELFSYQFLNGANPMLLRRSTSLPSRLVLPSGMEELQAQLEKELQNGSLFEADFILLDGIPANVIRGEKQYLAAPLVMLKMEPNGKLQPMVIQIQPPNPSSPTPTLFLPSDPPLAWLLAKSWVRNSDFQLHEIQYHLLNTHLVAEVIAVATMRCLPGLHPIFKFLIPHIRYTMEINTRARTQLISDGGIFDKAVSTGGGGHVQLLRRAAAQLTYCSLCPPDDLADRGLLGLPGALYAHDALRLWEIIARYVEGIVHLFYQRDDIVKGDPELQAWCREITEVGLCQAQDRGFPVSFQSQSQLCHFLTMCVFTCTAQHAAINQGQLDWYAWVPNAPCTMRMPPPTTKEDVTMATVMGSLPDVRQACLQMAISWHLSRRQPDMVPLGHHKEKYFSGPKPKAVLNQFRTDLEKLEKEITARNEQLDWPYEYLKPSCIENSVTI
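Purified human 12hLO at 150 nM in 25 mM Hepes, 0.01% Triton X-100, pH 7.0, preincubated 15 min at room temperature with compound. Reaction started with 40 uM arachidonic acid, 30 min at room temperature. Hydroperoxide measured by Fe-xylenol orange, 573/405 nm absorbance ratio.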
LDHA block: qHTS assay for inhibitors of human lactate dehydrogenase; AID 1347041, 2019; L-lactate dehydrogenase A chain (Homo sapiens), P00338; hit rate 0.15% among 480,000; purified LDHA, NADH/diaphorase-resazurin fluorescence; active compounds read low; activity change, % (values are at about 110 or 230 µM); in the data active means activity change below about -30%; inconclusive means mostly about -25% to -30%
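Enzyme activity of human lactate dehydrogenase 5 (2 nM; 0.06 mM NADH, 0.2 mM pyruvate, 5 min, RT) is measured via a resazurin/diaphorase fluorescence readout of residual NADH.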
ERG-DNA inh: qHTS for Small Molecule Inhibitors of the ERG Ets/DNA interaction; Potency, µM (series often up to 76.9 µM), actives largely listed as inhibitors; Transcriptional regulator ERG (Homo sapiens), P11308; AID 624246, 2012; hit rate 0.028% among 370,000; fluorescence polarization, His-ERG Ets domain / labelled DNA; active means well fitted inhibition curve with a large enough effect in the polarisation, with a control signal flat; inconclusive means small, poorly fitted or top-dose-only effect, or effect the other way, or a change in a side signal; inactive means no such curve, though single readings can be large or run the other way; the % refers to the polarisation;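 further: polarization taken with two DNA probes labelled with fluorescein and Texas red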
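His-tagged ERG Ets domain (1 uM in the protein solution; 300mM KCl, 50mM Tris-HCl, 1mM EDTA, 1mM DTT, pH 7.5) received compound, then a probe mix of 5 nM fluorescein-DNA and 100nM Texas-615-DNA. Fluorescence polarization was read for both dyes.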
Nrf2 activator: qHTS of Nrf2 Activators. AREc32 ARE-luciferase reporter (MCF7-derived line), luminescence, 24 h. Potency, µM (series often up to 46.1 µM), actives largely listed as activators. hit rate 0.31% among 410,000; further: nearly all actives have a fitted effect of over 65% in size
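Luminescent ARE reporter assay in AREc32_Fluc cells: overnight plating at 37 deg C, 24 hr compound incubation, Steady-Glo added, 30 min RT before reading.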
A number is an active result; 0 = inactive; ? = inconclusive; - = no result shown; [ ] = remark or other dose. Unless noted, the call rests on the fitted dose curve; in most records, active means well fitted curve in the direction sought with a large enough effect; inconclusive means small, poorly fitted or top-dose-only effect, or another doubt; inactive means no such curve, though single readings can be large; an effect the other way counts as inactive or inconclusive.

SMILES	A549 tox	Nrf2 inh	12-LOX inh	LDHA block	ERG-DNA inh	Nrf2 activator
Cc1noc(C)c1CCC(=O)NC1CCc2nn(CC3CC3)c(=O)n2CC1 (stereo not drawn)	-	-	0	-	-	-
Cc1[nH]n(-c2ccc(F)cc2)c(=O)c1CCC(=O)Nc1ccc(C#N)cc1	-	-	0	-30	-	-
CCc1cccc(CC)c1NC(=O)Cn1nc(C(=O)O)c2ccccc2c1=O	-	-	0	0	-	-
Cc1cccc(Nc2nc(-c3ccccc3)nc3ccccc23)c1	0	?	0	0	0	0
Cc1nnc(NC(=O)c2cc(-c3ccc(Br)cc3)nc3ccccc23)s1	-	-	0	0	-	-
Cc1[nH]c2ccccc2c1C(=O)C(=O)Nc1ccccc1CN(C)C	-	-	0	0	-	-
CC(C)(C)OC(=O)NCCCCCNC(=O)c1nc[nH]c1C(=O)NCc1ccc(CNC(=O)OC(C)(C)C)cc1	?	13µM	0	0	0	0
c1cncc(CN2CCN(Cc3c[nH]c4ccccc34)CC2)c1	-	-	0.316µM	0	-	-
Cc1oc(-c2cccc(Br)c2)nc1Cn1c(SCc2cccc(F)c2)nc2cccnc21	0	13µM	0	0	0	0
O=C(Nc1ccnn1C1CCN(Cc2ccc(OC3CCCC3)cc2)CC1)C1CC1	-	-	8.91µM	-	-	-
COc1cc(NC(=S)NC(=O)c2cccs2)ccc1NC(=O)C(C)C	0	0	7.08µM	0	0	0
COc1ccc2[nH]cc(C=O)c2c1	0	0	0	0	0	0
COc1ccc(-c2cn3nc(N4CCCC(C(=O)NCCc5cccs5)C4)sc3n2)cc1 (stereo not drawn)	-	-	0	0	-	-
CCCCOc1cccc(-c2cc(C(=O)O)c3ccccc3n2)c1	-	-	?	0	-	-
CN(Cc1ccccc1)C(=O)c1cccc(NC(=O)Cc2cccc([N+](=O)[O-])c2)c1	0	16µM	0	0	0	0
N#CC1=C(NC=NCc2ccccc2)Oc2ccc3ccccc3c2C1c1ccccc1 (stereo not drawn)	0	18.4µM	-	0	-	-
CCC1CCCCN1C(=O)CSc1nc(-c2ccc(OC)c(OC)c2)cc(C(F)(F)F)n1 (stereo not drawn)	?	?	0	0	0	0
CSc1ccc(Sc2ccc(SC)cc2)cc1	-	-	0	0	-	-
CCc1ccccc1NC(=O)C1CCCC1	0	0	0	0	0	0
Cn1c(-c2ccc3ccccc3n2)[n+](C)c2ccccc21	0	?	?	0	0	0
COc1ccc(-n2c(C)cc(C(=O)NC3CCCCC3)c2C)cc1	0	?	0	0	-	17.8µM
Cc1ccccc1/C=C(/C#N)C(=O)c1c(C)[nH]c2ccccc12	-	-	?	0	-	-
Cc1ccc(-c2ccccc2NC(=O)CS(=O)CC(=O)Nc2ccc(C)c(Cl)c2)o1 (stereo not drawn)	0	0	39.8µM	0	?	0
CN1CCN(c2ccc(-c3noc([C@@H]4CCCN4CCCc4ccccc4)n3)cn2)CC1	-	-	0	-	-	-
O=[N+]([O-])c1cc(S(=O)(=O)Nc2ccccc2)ccc1N1CCN(c2ccc(O)cc2)CC1	0	0	25.1µM	0	0	0
SMILES	A549 tox	Nrf2 inh	12-LOX inh	LDHA block	ERG-DNA inh	Nrf2 activator
CN1CCN(Cc2c(O)ccc3cc(Br)ccc23)CC1	0	0	5.6µM	0	0	0[9.22 µM]
CCc1ccccc1NC(=O)C1CC1	-	-	0.794µM	0	-	-
COc1ccc(C(C(=O)NC2CCCCC2)N(C(=O)Cc2c[nH]c3ccccc23)c2ccccc2C)cc1OC (stereo not drawn)	?	?	0	0	0	0
CC1CCN(S(=O)(=O)c2ccc(NC(=O)C3CC(=O)N(CCc4ccc(F)cc4)C3)cc2)CC1 (stereo not drawn)	-	-	0	0	-	-
Cc1ccc(/C=C2\SC(=S)N(CCCC(=O)Nc3ccccc3C(=O)O)C2=O)cc1	0	15µM	?	0	0	0
CC(CCc1ccc(O)cc1)NCc1ccc(Br)cc1 (stereo not drawn)	0	0	13µM	0	0	0
CCOC(=O)C(=Cc1ccc(Br)cc1)C(=O)OCC	?	18µM	0	0	0	?
